D1 antag – Antagonist of Human D 1 Dopamine Receptor: qHTS; D(1A) dopamine receptor (Homo sapiens), P21728; HEK293 TREx D1 cells, calcium flux, dopamine EC80; active compounds read low; activity change, negative = inhibition, % at 10 µM; actives 3.2% (n = 360,000); AID 504652, 2011; in the data active means activity change below about -30%; further: on the % scale 0 is the no-effect control and ±100 the full control effect
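Inducible Hek293 Trex D1 cells (tetracycline, overnight, 30 C). Calcium dye 30–90 min RT. Antagonist mode: EC80 dopamine added after 180 s compound read.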
TRHR ag – qHTS for Small Molecule Agonists and Allosteric Enhancers of Human TRH Receptor: Primary Screen for Agonists; AID 493084, 2011; activation, % at 2 µM; TRHR cells, calcium flux fluo-8, FDSS agonist mode; actives 0.18% (n = 360,000); further: 0% is about no effect
Target sequence (P34981 whole entry, looked up): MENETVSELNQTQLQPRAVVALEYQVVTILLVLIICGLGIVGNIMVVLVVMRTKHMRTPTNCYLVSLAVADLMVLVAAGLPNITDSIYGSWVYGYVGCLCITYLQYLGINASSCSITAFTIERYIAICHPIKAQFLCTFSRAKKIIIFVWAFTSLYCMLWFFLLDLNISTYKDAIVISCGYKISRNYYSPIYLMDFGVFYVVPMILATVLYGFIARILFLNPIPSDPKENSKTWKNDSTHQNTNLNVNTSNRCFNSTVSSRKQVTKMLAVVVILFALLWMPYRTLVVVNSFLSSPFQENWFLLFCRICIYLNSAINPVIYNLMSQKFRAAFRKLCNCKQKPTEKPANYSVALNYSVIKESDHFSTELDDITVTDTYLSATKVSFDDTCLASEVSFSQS
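Agonist-mode FDSS calcium read (Ex 480/Em 530, 1 s cycles) in 1536-well TRHR cells with fluo-8 dye, after 10-cycle baseline and 23 nL compound addition; TRH at EC20 (10 nM final) added afterwards for the enhancer phase.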
D1 PAM – Potentiators of Human D1 Dopamine Receptor: qHTS; actives 0.036% (n = 360,000); potentiation, % at 10 µM; D(1A) dopamine receptor (Homo sapiens), P21728; HEK293 TREx D1 cells, calcium flux, dopamine EC20 potentiation; in the data active means potentiation above about 30%; further: 0% is about no effect
TRHR PAM – qHTS for Small Molecule Agonists and Allosteric Enhancers of Human TRH Receptor: Primary Screen for Enhancers | TRHR cells, fluo-8 calcium fluorescence, EC20 TRH enhancement | enhancement, % at 2 µM | actives 0.66% (n = 360,000) | AID 493056, 2011; in the data active means enhancement above about 30%; further: 0% is about no effect
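Enhancer read-out: after compound pinning and an initial kinetic agonist-mode read, an EC20 of TRH (10 nM final) was injected and fluo-8 calcium signal (Ex 480/Em 530) followed at 1 s/cycle for 100 cycles in TRHR-expressing cells.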
D1 ag – Allosteric Agonists of the Human D1 Dopamine Receptor: qHTS. D(1A) dopamine receptor (Homo sapiens), P21728. HEK293 T-REx D1 cells, calcium flux, agonist mode. activation, % at 2 µM. actives 1% (n = 360,000); further: 0% is about no effect
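Agonism was scored from calcium flux recorded over 180 s (1 read/s) after pintool compound addition, following a 10-cycle baseline. Cells were inducible force-coupled HEK293 TREx D1, plated overnight at 30 C and loaded with no-wash calcium dye.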
* hit, by the source's call; x = no result given. A selection: hits, their analogues and other compounds. The true share with any hit is near 4.6%. Unless noted, no stated cut-off is given here; in the data, active means activation above about 30%; inactive means the rest.

SMILES | D1 antag | TRHR ag | D1 PAM | TRHR PAM | D1 ag
Cc1ccc(Cl)c(OC(=O)Cn2cnc3c2c(=O)n(C)c(=O)n3C)c1 | -40.9* | -1.1 | 2.9 | 1.5 | 13.5
Cc1ccc(S(=O)(=O)c2cn(CC(=O)Nc3ccc(Cl)cc3)c3ccc(F)cc3c2=O)cc1C | 6.3 | 0.6 | -1.2 | -2.7 | 3.1
N#Cc1ccc(C(=O)NCC(=O)OC(C(=O)Nc2cc(C(F)(F)F)ccc2Cl)c2ccccc2)cc1 (centres undefined) | 13.6 | 1.4 | -1.9 | -3.0 | 7.7
CC(CCc1ccccc1)NC(=O)CCc1cn(C)c2ccccc12 (centres undefined) | -44.1* | -0.6 | -1.1 | 0.8 | -0.2
Fc1ccc(CNc2nc3ccc(Cl)cc3n3nnnc23)cc1 | -1.2 | 3.1 | 6.4 | 5.6 | 7.0
CCCN1CNC(=S)N(Cc2ccccc2)C1 | 10.1 | 0.2 | -2.1 | -4.8 | 2.2
CC(=O)COc1ccc2c(-c3cccc([N+](=O)[O-])c3)cc(=O)oc2c1 | 2.4 | -0.4 | -1.0 | -7.5 | 0.3
CSc1ncc2c(n1)-c1ccccc1N(Cc1ccccc1C)S2(=O)=O | 4.3 | 0.0 | -4.8 | 1.8 | 4.3
CCOc1ccc2c(c1)nc(C)n2C | -47.1* | 0.3 | -8.1 | 2.1 | 0.9
CCc1ccccc1NC(=O)CN(Cc1ccccc1)S(=O)(=O)c1ccc(Br)cc1 | 6.6 | 2.5 | 0.0 | -7.4 | 3.8
COCCNc1nc2c(S(=O)(=O)c3ccc(C)c(C)c3)nnn2c2ccc(Cl)cc12 | -63.6* | 0.0 | -8.1 | -14.8 | 0.7
O=C(NCc1ccccc1F)c1ccc(CN2CC(=O)N3CCCCC3C2=O)cc1 (centres undefined) | -1.4 | -0.8 | 5.8 | 2.7 | -0.1
CCOC(=O)c1cnc(-n2nc(C)cc2C)nc1NC1CCCC1 | 4.6 | -1.0 | -1.8 | 5.9 | 47.5*
O=C(c1ccc2c(c1)N(Cc1ccc(Cl)cc1)C(=O)c1ccccc1S2(=O)=O)N1CCCC1 | 2.3 | 0.0 | -0.3 | 3.5 | 4.0
CC(=O)Nc1cccc(OCC(O)Cn2c(C)nc3ccccc32)c1 (centres undefined) | -69.1* | -0.1 | -4.1 | -2.8 | -0.2
COC(=O)c1scc(S(=O)(=O)C(C)(C)C)c1N | -36.8* | -0.1 | -1.1 | 2.1 | 3.8
CN1CCc2c(sc(NC(=O)CSc3ccc(F)cc3)c2-c2nc3ccccc3s2)C1 | -22.3 | 102.3* | -1.2 | -12.9 | 398.8*
CC(=O)Oc1ccc(C(=O)Nc2ccc(S(=O)(=O)N3CCOCC3)cc2)cc1 | -90.1* | 1.4 | 1.2 | 40.7* | 6.4
COc1ccccc1C(=O)Nc1ccccc1N1CCN(S(C)(=O)=O)CC1 | -36.9* | -4.4 | -6.7 | -1.8 | 18.1
Cc1ccc(S(=O)(=O)c2cn(CC(=O)Nc3ccc4c(c3)OCO4)c3ccccc3c2=O)cc1 | -14.5 | 1.5 | -3.5 | -0.5 | 4.2
COc1ccc(C2=NN(CCC(=O)NC3CCCCCC3)C(=O)CC2)cc1 | -32.9* | -0.8 | -3.0 | 0.7 | 1.4
CCCNC(=S)Nc1ccc2nc(-c3ccccn3)c(-c3ccccn3)nc2c1 | -37.2* | 0.4 | -10.7 | 2.8 | 1.6

Source: PubChem BioAssay (National Center for Advancing Translational Sciences (NCATS))
